About 83,000 compounds went through this panel and 20% of them were active in at least one assay; those are over-represented in the sample as a whole.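 Results are percent growth after 48 hours of single-concentration exposure. 100 means growth as in untreated cells, lower positive values show inhibition; negative values down to -100 show cell death.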 Activity calls are given as the source filed them. The calls were made as follows: active = growth percent below 10; inactive = the rest.

For the first assay, the system named is RXF 393 renal. Nature of the assay: NCI-60 one-dose screen, 48 h (100 = growth as untreated, 0 = no growth, -100 = all killed). The conditions noted are these: 10 µM unless noted.
Turning to `COc1ccc(C2=Nc3c/c(=C\c4c(O)[nH]c5cc(Cl)ccc45)ccc3=N2)cc1`, the growth was 38.1% (inactive).

Turning to `CCCCCCCCCCCCCCCCCCOc1ccccc1CC(=O)NCC[N+]1(C)CCOCC1`, the growth is -39.4% (active).

As to `Cc1ccc(-c2cc(C(=O)N3N=C(c4ccc(N)cc4)CC3c3ccc(Cl)cc3)c3ccccc3n2)cc1` (configuration not stated), the growth is -0.262% (active).

With `O=C(CN1C(=O)/C(=C/c2ccco2)SC1=S)NCCc1c[nH]c2ccc(F)cc12`, the growth is 110% (inactive).

For `CCN(CC)CCN(CCN(CC)CC)c1ccccc1`, the growth was 90.8% (inactive).

Consider `COc1cc(C(=O)C(=O)c2cc(OC)c(O)c(OC)c2)cc(OC)c1O`, for which the growth is 104% (inactive).

For `O=C(/C=C/c1ccc(Br)cc1)c1ccc(-n2cc(CN3CCN(c4cc5c(cc4F)c(=O)c(C(=O)O)cn5C4CC4)CC3)nn2)cc1`, the growth was 88.4% (inactive).

Another assay deals with SF-268 CNS. The description is as above. The conditions noted are these: 10 µM unless noted.
For `Fc1ccc(COc2ccc(Nc3ncnc4sc5c(c34)CCCC5)cc2)cc1`, the growth is 89.8% (inactive).

For `COc1cc(C2Cc3ncccc3-c3[nH]c(=O)c4cccnc4c32)cc(OC)c1OC` (configuration not stated), the growth was 44.1% (inactive).

For the compound `O=C(c1ccc(Cl)cc1Cl)N1c2ccccc2Sc2ccccc21`, the growth was 50% (inactive).

On to `O=C(N/N=C/c1ccc([N+](=O)[O-])cc1)c1ccc2nc(-c3ccc(Cl)cc3)[nH]c2c1`, for which the growth is 48.5% (inactive).

Take `O=C(NCc1ccccc1O)c1cccc2ccccc12`: the growth is 87.9% (inactive).

On to `CC1=C(C(=O)n2c3ccccc3c3ccccc32)C(c2cccc([N+](=O)[O-])c2)C(C(=O)n2c3ccccc3c3ccccc32)=C(C)N1`, for which the growth is 89.3% (inactive).

As for `COc1ccc(/C=C/C(=O)c2ccc(NC(=O)CSc3nnc(-c4cc(-c5ccccc5)nc5ccccc45)n3-c3ccccc3)cc2)cc1`, the growth is 98.3% (inactive).

With `Cn1cc(-c2nc(-c3c[nH]c4ccncc34)cs2)c2cc(Br)ccc21`, the growth was -73.7% (active).

With `C#Cc1cccc(Oc2ccc(NC(=O)CCl)cc2)c1`, the growth was 49.5% [8.25 µM] (inactive).

For the compound `CC1(C)CC[C@]2(C(=O)N3CCOCC3)CC[C@]3(C)C(=CC[C@@H]4[C@@]5(C)C/C(=C/c6ccncc6)C(=O)C(C)(C)[C@@H]5CC[C@]43C)[C@@H]2C1`, the growth is 48.6% (inactive).

`CC(C)c1ccc(NC(=O)Nc2ccc(NC(=O)c3ccccc3N)cc2)cc1`: the growth was 51.8% (inactive).

On to `Cc1cc(C(=O)Nc2cc(Nc3ncccc3-c3ncnc4nc[nH]c34)ccc2F)cc(C(F)(F)F)c1`, for which the growth is 67.3% (inactive).

For the compound `COc1cc2c3c(n(CCCCNCCCn4c5c(c6cc(OC)c(OC)cc6c4=O)C(=O)c4cc6c(cc4-5)OCO6)c(=O)c2cc1OC)-c1cc2c(cc1C3=O)OCO2`, the growth is 89.5% (inactive).

For the compound `CNC(=O)c1c(NC(=O)c2ccc(C(C)(C)C)cc2)sc2c(CN(C)C)c(O)ccc12`, the growth is 3.83% (active).

In the case of `CCCCn1sc(=O)n(Cc2ccc(CNC(=O)OCc3ccc4c(Cl)cc(Cl)c(O)c4n3)cc2)c1=O`, the growth was 67.1% (inactive).

As for `O=C1Nc2ccc(F)cc2/C1=N/c1nnc(Sc2ccccc2)s1`, the growth was 94.2% (inactive).

Regarding `N#Cc1c(N2CCOCC2)nc(=S)[nH]c1-c1ccccc1`, the growth is 87.3% (inactive).

For the compound `O=C(CSc1nnc2sc(Nc3cccc(Cl)c3)nn12)c1ccc(F)cc1`, the growth is 101% (inactive).

`C=C(CO)[C@@H]1CC[C@]2(COC3CCCCO3)CC[C@]3(C)[C@H](CC[C@@H]4[C@@]5(C)C=C(C=O)C(=O)C(C)(C)[C@@H]5CC[C@]43C)[C@@H]12` (some centres not stated): the growth was -83.2% (active).

Turning to `COc1ccc(-c2cc(C(=O)N3N=C(c4ccc(N)cc4)CC3c3ccccc3)c3ccccc3n2)cc1` (configuration not stated), the growth was 51.5% (inactive).

`COc1ccc(-c2cc(-c3cc(OC)c(OC)c(OC)c3)c(C#N)c(=O)n2CCCCCC(=O)NO)cc1`: the growth is 91.6% (inactive).

`Cn1ccnc1C(=O)/C=C/c1ccc(C(=O)Nc2ccc(F)cc2)cc1`: the growth is 14.4% (inactive).

In the case of `C=C1C(=O)O[C@H]2[C@H]1CC/C(COC(=O)NCCCCCCCCNC(=O)OC/C1=C/CC[C@@]3(C)O[C@H]3[C@H]3OC(=O)C(=C)[C@@H]3CC1)=C\CC[C@@]1(C)O[C@@H]21`, the growth was -66.8% (active).

Turning to `C/C(C=O)=C\c1ccc2c(c1)OCO2`, the growth was 110% (inactive).

In the case of `COc1cccc(/C=C/C(=O)c2cc3c(N)c(C(=O)Nc4cccc(Cl)c4C)sc3nc2C)c1`, the growth is 10.1% (inactive).

Turning to `COC(=O)/C=C1/SC(=Nc2cccc(Cl)c2)N(CCc2c[nH]c3ccc(O)cc23)C1=O`, the growth was 25.3% (inactive).

Turning to `CCC/C(=N\NC(N)=O)C(OC)OC`, the growth is 98.9% (inactive).

With `COc1ccc2cc(Cn3cc[n+](Cc4ccc5ccccc5c4)c3)ccc2c1`, the growth is 22.6% (inactive).

Regarding `Cn1c(=O)c2c(c3ccccc31)OC(N)=C(C#N)C21C(=O)c2ccccc2C1=O`, the growth was 93% (inactive).

`CN1CCN(c2ccc3c(c2)nc(NNC(=O)c2cnccn2)c2cccn23)CC1`: the growth was 25.9% (inactive).

With `Cc1cc(C)c(-c2c(O)c(Br)c(-c3c(C)cc(C)c(Br)c3C)c(O)c2Br)c(C)c1Br`, the growth is 31% (inactive).

For `CCN(CC)S(=O)(=O)c1ccc(S(=O)(=O)N2CCC[C@@H](C(=O)N3CCN(C(=O)OC(C)(C)C)CC3)C2)cc1`, the growth is 73.1% (inactive).

In the case of `O=C1/C=C/[C@@H](O)[C@@H]2C[C@@H](O)C[C@H]2/C=C/CCC[C@H](CCOCc2ccccc2)O1`, the growth was 13.1% (inactive).

Turning to `COc1ccc(C2=Nc3c/c(=C\c4c(O)[nH]c5cc(Cl)ccc45)ccc3=N2)cc1`, the growth was 89.7% (inactive).

Turning to `CCCCCCCCCCCCCCCCCCOc1ccccc1CC(=O)NCC[N+]1(C)CCOCC1`, the growth was 41.5% (inactive).

As for `Cc1ccc(-c2cc(C(=O)N3N=C(c4ccc(N)cc4)CC3c3ccc(Cl)cc3)c3ccccc3n2)cc1` (configuration not stated), the growth was 38.9% (inactive).

As to `O=C(CN1C(=O)/C(=C/c2ccco2)SC1=S)NCCc1c[nH]c2ccc(F)cc12`, the growth is 93.6% (inactive).

For the compound `CCN(CC)CCN(CCN(CC)CC)c1ccccc1`, the growth is 97.7% (inactive).

Take `COc1cc(C(=O)C(=O)c2cc(OC)c(O)c(OC)c2)cc(OC)c1O`: the growth was 99.3% (inactive).

Turning to `O=C(/C=C/c1ccc(Br)cc1)c1ccc(-n2cc(CN3CCN(c4cc5c(cc4F)c(=O)c(C(=O)O)cn5C4CC4)CC3)nn2)cc1`, the growth is 72.6% (inactive).

These data come from PubChem BioAssay (NCI).
